This is a sample that favours compounds with a hit; in the whole collection about 9.3% have one here.
ELG1 repair inh = ELG1-dependent DNA repair inhibition | HEK293T ELG1-luciferase reporter, luminescence, 16 h; DNA damage induced by 5-fluorouridine | Potency, µM (titrated, usually from 46.1 µM), inactives show at the top dose activity change, negative = inhibition, actives largely listed as inhibitors | 330,000 compounds, 2.3% hits | AID 504467; also: % is scaled to controls: 0 for no effect and ±100 for the full control effect; nearly all actives have a fitted effect of over 55% in size
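Quantitative HTS, concentration-response format. 2,000 cells/well co-treated with 5-fluorouridine and compound, 16 hr in 5% CO2 at 37 °C; ONE-Glo luminescence read after 30 min.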
FLuc counter = inhibits or activates purified firefly luciferase, miR-21 counter-screen; purified FLuc, Km substrates, luminescence inhibition; Potency, µM (highest dose often 57.5 µM), for the others: at the top dose activity change, negative = inhibition, hits mostly inhibitors; 360,000 compounds, 6.9% hits; AID 588342;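 also: plate controls were vehicle for no effect and reference inhibitor for full effect; nearly all actives have a fitted effect of over 55% in size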
Target sequence (P08659 whole entry, looked up): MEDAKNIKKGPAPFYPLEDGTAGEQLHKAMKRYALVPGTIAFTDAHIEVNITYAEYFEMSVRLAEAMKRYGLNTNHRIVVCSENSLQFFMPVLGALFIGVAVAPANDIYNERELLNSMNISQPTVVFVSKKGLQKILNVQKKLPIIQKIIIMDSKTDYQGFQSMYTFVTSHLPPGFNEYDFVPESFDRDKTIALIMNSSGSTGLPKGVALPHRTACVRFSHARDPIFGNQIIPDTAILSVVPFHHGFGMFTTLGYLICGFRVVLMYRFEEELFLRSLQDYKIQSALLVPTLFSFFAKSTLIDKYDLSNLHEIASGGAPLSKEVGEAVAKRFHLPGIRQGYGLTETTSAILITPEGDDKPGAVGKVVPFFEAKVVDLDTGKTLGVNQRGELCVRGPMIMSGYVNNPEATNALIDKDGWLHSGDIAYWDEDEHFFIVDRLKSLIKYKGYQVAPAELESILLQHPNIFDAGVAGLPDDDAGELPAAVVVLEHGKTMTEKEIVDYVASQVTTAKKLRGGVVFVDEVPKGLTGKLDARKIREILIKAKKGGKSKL
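Biochemical qHTS of compounds, final roughly 60 µM downward over six points, against 10 nM purified firefly luciferase using Km concentrations of substrates (10 uM D-luciferin, 10 uM ATP) in Tris acetate pH 7.5 buffer; luminescence output.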
SMN2 splice enh = SMN2 splice variant enhancement. HEK293 SMN2-luciferase splicing reporter, luminescence, 30-36 h. Potency, µM (titrated, usually from 46.1 µM), inactives show at the highest dose activity change, positive = activation, actives largely listed as activators. 210,000 compounds, 2.8% hits. AID 1458; also: % of control where 0% means no effect; nearly all actives have a fitted effect of over 55% in size
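HEK293 cells carry an SMN2 minigene-luciferase reporter in which exon 7 inclusion puts luciferase in frame. Cells were seeded at 2000 cells/well, attached for 10-12 hours, then exposed to compounds for 30-36 hours at 37C before ONE-Glo luminescence.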
Rab9 prom act = activators of Rab9 promoter | Huh7 Rab9 promoter-luciferase reporter, luminescence, 24 h | Potency, µM (top dose mostly 9.22 µM), for inactives: at the highest dose activation, negative = inhibition, hits mostly activators | 320,000 compounds, 2.8% hits | AID 485297; also: % of control where 0% means no effect; nearly all actives have a fitted effect of over 60% in size
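Luminescence from Amplite-detected luciferase (10 minutes, ambient) reports Rab9 promoter activation. Before that, stable Rab9-luciferase Huh7 cells (1500/well, reduced-serum OP-MEM I plus 10% FBS) were exposed to compound for 24 hours at 37C.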
NPC1 promoter act = NPC1 promoter activation. AID 485313. Huh7 NPC1 promoter luciferase reporter, 24 h. Potency, µM (series often up to 9.22 µM), for the others: at the highest dose activation, actives largely listed as activators. 320,000 compounds, 2.4% hits; also: % of control where 0% means no effect; nearly all actives have a fitted effect of over 60% in size
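Huh7 cells stably carrying NPC1 promoter–luciferase, plated in Opti-MEM with 10% FBS for 2 h, were exposed to compound in DMSO for 24 h at 37 °C; luciferase reagent was added for 10 min and luminescence read.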
ELG1 genotox = inducers of genotoxicity in HEK293T ELG1-luciferase cells. HEK293T ELG1-luciferase reporter, luminescence, 16 h. Potency, µM (highest dose often 46 µM), inactives show at the top dose activity change, positive = activation, most hits filed as activators. 330,000 compounds, 1.3% hits. AID 504466; also: % of control where 0% means no effect; nearly all actives have a fitted effect of over 60% in size
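DMSO vehicle served as control against compound-treated ELG1-luciferase HEK293T cells; exposure lasted 16 hr at 37 °C and 5% CO2, followed by ONE-Glo luminescence detection after 30 min.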
ELG1 FLuc counter = luciferase inhibition in cell-free luciferin readout for ELG1 hits; shares compounds with ELG1 repair inh; cell-free firefly luciferase luminescence counter-screen, ViewLux; Potency, µM (doses to about 46.1 µM), for inactives: at the highest dose activity change, negative = inhibition, most hits filed as inhibitors; 350 compounds, 3% hits; AID 624247; also: % is scaled to controls: 0 for no effect and ±100 for the full control effect
ELG1-Luc inh = inhibits ELG1-dependent DNA repair in HEK293T cells, confirmed; Potency, µM (series often up to 46.1 µM), for inactives: at the top dose activity change, negative = inhibition, actives largely listed as inhibitors; 670 compounds, 68% hits; AID 624248; HEK293T ELG1-luciferase levels, luminescence; cells co-treated with 5-fluorouridine; shares compounds with ELG1 repair inh; also: % is scaled to controls: 0 for no effect and ±100 for the full control effect; nearly all actives have a fitted effect of over 55% in size
ELG1 MMS Luc = confirmation of human ELG1 repair inhibitors, MMS stimulated; shares compounds with ELG1 repair inh; HEK293T luciferase-tagged ELG1 level, MMS stimulated; Potency, µM (doses to about 46.1 µM), without a hit: top-dose activity change, negative = inhibition, actives largely listed as inhibitors; 670 compounds, 53% hits; also: % is scaled to controls: 0 for no effect and ±100 for the full control effect; nearly all actives have a fitted effect of over 60% in size
ELG1 5-FU = confirmation of ELG1 repair inhibitors: viability with 5FU. shares compounds with ELG1 repair inh. Potency, µM (series often up to 46.1 µM), inactives show top-dose activity change, negative = viability loss, most hits filed as cytotoxic. AID 624250. 670 tested, under 10 active. cell viability with 5-FU, ELG1-dependent repair;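 also: ELG1-luc HEK293T cells cotreated with 5-fluorouridine at 10 µM final; viability measured 16 h after compound addition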
ELG1 MMS cell = confirmation of ELG1 repair inhibitors: viability with MMS | shares compounds with ELG1 repair inh | Cell viability with MMS, ELG1-dependent DNA repair | Potency, µM (series often up to 46.1 µM), for inactives: top-dose activity change, negative = viability loss, hits mostly cytotoxic | 670 compounds, 33% hits;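 also: ELG1-luc HEK293T cells co-treated with 10 µM MMS; viability read 16 h after compound addition; % is scaled to controls: 0 for no effect and ±100 for the full control effect; nearly all actives have a fitted effect of over 60% in size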
ELG1 unstim viab = unstimulated viability counter-screen for ELG1 repair hits; AID 624252; Potency, µM (highest dose often 45.9 µM), without a hit: top-dose activity change, negative = loss of viability, hits mostly cytotoxic; shares compounds with ELG1 repair inh; 900 compounds, 8% hits; cell viability counter-screen, unstimulated, luminescence;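 also: compound exposure lasted 16 hours before reading; % is scaled to controls: 0 for no effect and ±100 for the full control effect; nearly all actives have a fitted effect of over 55% in size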
FLuc biochem = counter-screen for ELG1 repair inhibitors: firefly luciferase inhibition; shares compounds with ELG1 repair inh; purified firefly luciferase, luminescence counter-screen; Potency, µM (top dose mostly 57.5 µM), for inactives: top-dose activity, negative = inhibition, usual class: inhibitors; 350 compounds, 10% hits; AID 624253; also: % is scaled to controls: 0 for no effect and ±100 for the full control effect
Active calls of the source: *; u = inconclusive; x = not tested or not shown; [ ] = another dose, or the depositor's remark. Calls follow the shape of the dose curve; as a rule, active = well fitted curve in the direction sought with a large enough effect; inconclusive = small, poorly fitted or top-dose-only effect, or another doubt; inactive = no such curve, though single readings can be large; an effect the other way counts as inactive or inconclusive. Potency is read from the fitted curve at half-maximal effect.

SMILES | ELG1 repair inh | FLuc counter | SMN2 splice enh | Rab9 prom act | NPC1 promoter act | ELG1 genotox | ELG1-Luc inh | ELG1 MMS Luc | ELG1 5-FU | ELG1 MMS cell | ELG1 unstim viab | others
COc1cccc(C(=O)c2sc(NC(C)C)nc2N)c1 | 21µM* | -13% | 20µM* | -1% | -6% | -5% | x | x | x | x | x
COc1ccccc1/C=C(\NC(=O)c1ccc(OC)c(OC)c1)C(=O)Nc1cc([N+](=O)[O-])ccc1C | 0.65µM* | 0% | -10%[1.84 µM] | -3% | -4% | 2% | 1.6µM* | u | u | u | 11% | ELG1 FLuc counter=1%;FLuc biochem=4%
CC(C)(CO)NCC(O)Cn1cc(C=O)c2ccccc21 (stereo unspecified) | -10% | 4% | 6% | -1% | 1% | -2% | x | x | x | x | x
CC(=O)N1CCN(c2ccc(NC(=O)COc3ccc(Cl)cc3Cl)cc2)CC1 | 9.2µM* | -1% | -46% | -15% | -1% | -11% | x | x | x | x | x
COc1ccc(-n2c(C)c(C(C)=O)c3cc(O)ccc32)cc1 | 0.82µM* | 11% | -11% | -2% | 17% | -38% | 0.89µM* | u | 1% | u | 8% | ELG1 FLuc counter=u;FLuc biochem=0%
CC(C)c1ccc(NC(c2nnc(-c3ccccc3)o2)c2ccc(F)cc2Cl)cc1 (stereo unspecified) | x | 0% | x | x | x | x | x | x | x | x | x
COc1cc2cc(C)c(SCC(=O)N3CCOCC3)nc2cc1OC | -29% | -2% | x | -3% | -1% | 6% | x | x | x | x | -10% | ELG1 FLuc counter=68%;FLuc biochem=-8%
O=C(O)CCC(=O)Nc1cccc(C(=O)Nc2ccc(Br)cc2)c1 | u | 24µM* | 17% | 7% | -1% | 5% | x | x | x | x | x
OC(Cn1cncn1)(c1ccc(F)cc1)c1ccc(Cl)cc1 (stereo unspecified) | -4% | 0% | x | -9% | -4% | -1% | x | x | x | x | x
C=CCn1c(C)cc(C(=O)COC(=O)c2n[nH]c(=O)c3ccccc23)c1C | u | x | x | x | x | u | x | x | x | x | -10%
Cc1ccc(NC(=O)c2ccc(OC(=O)c3cc4ccccc4o3)cc2)cc1 | u | -14% | 10µM* | 2µM* | 3.5µM* | 3.2µM* | x | x | x | x | -1% | ELG1 FLuc counter=65%;FLuc biochem=u
CC(=O)NC(CC(=O)Oc1ccc(C)cc1Br)c1ccccc1 (stereo unspecified) | -3% | -3% | x | 1% | 0% | -1% | x | x | x | x | x
Cc1ccc(-c2nc3c(c(SCC(=O)Nc4cccc(C(=O)O)c4)n2)Cc2cccc(C)c2O3)cc1 | x | u | 7% | -2% | 8% | x | 76% | 77% | 7% | u | 5% | ELG1 FLuc counter=72%;FLuc biochem=u
OCCN1CCN(c2ncnc3ccc(Br)cc23)CC1 | 2.1µM* | 0% | -9% | -6% | 4% | -15% | u | u | -2% | 5% | 4%
Cn1c(N2CCOCC2)c(C#N)c2ccccc21 | -4% | 4% | x | -3% | -1% | -9% | x | x | x | x | x
N#Cc1ccccc1S(=O)(=O)N1CCN(CC(=O)NCC2(N3CCOCC3)CCCCC2)CC1 | 16% | x | x | -3% | 9% | 0% | x | x | x | x | x
Cc1cc(C(C)(C)C)ccc1NC(=O)CC(C)(C)CC(=O)O | u | u | x | 19% | 21% | 16% | x | x | x | x | x
CCOCCCNC(=O)C1CCN(c2cc(C)nc3c(-c4ccc(OC)c(OC)c4)c(C)nn23)CC1 | 2.6µM* | 0% | -2% | 7% | -3% | -2% | u | 17% | u | 1% | -19%
CCn1c(NN)nc2sc3c(c2c1=O)CCC3 | 0% | -14% | -11% | 4% | -4% | -6% | x | x | x | x | x
C[C@H](CO)N1C[C@H](C)[C@@H](CN(C)C(=O)Nc2ccc(C(F)(F)F)cc2)Oc2c(NC(=O)Cc3ccccc3)cccc2C1=O | u | x | x | x | x | 1% | 2.5µM* | -3% | u | 23% | 8%
Cc1ccc(S(=O)(=O)N2CCOCC2)cc1C(=O)Nc1ccncc1 | -2% | -2% | x | 17% | -1% | 1% | x | x | x | x | x
COc1ccc(NC(=O)N2CCCC3(CCN(S(=O)(=O)c4ccccc4)CC3)C2)cc1 | x | x | -7% | x | x | x | x | x | x | x | x
COc1ccccc1C(CNC(=O)C1COc2ccccc2O1)N1CCCC1 (stereo unspecified) | 0% | -9% | x | -4% | -11% | 0% | x | x | x | x | x
O=S1(=O)[C@H]2C[C@H](CO)O[C@@]2(CO)CN1Cc1ccc(-c2cccc(Cl)c2)cc1 | 2.3µM* | x | x | x | x | 3% | 2.5µM* | -6% | u | u | u
COc1cccc(OCc2nc3ccccc3n2CCOc2ccccc2)c1 | x | u | 3% | x | x | x | x | x | x | x | x
Cc1ccc(NC(=O)c2cc3nc(-c4ccccc4)cc(-c4ccccc4)n3n2)cc1 | x | 7% | 15% | x | x | x | x | x | x | x | x
Nc1ccc(/C=C/c2ccc3cccnc3c2)cc1 | x | x | x | x | x | x | x | x | x | x | -1% | ELG1 FLuc counter=43%;FLuc biochem=0.37µM*
